Assay outcomes deposited in PubChem by several laboratories.
Most compounds without a hit are left out; they make up all but 27% or so of the library.
CYP2C19 act: human CYP2C19 activators, primary screen, biochemical, luminescence. Cytochrome P450 2C19 (Homo sapiens), P33261. recombinant CYP2C19, luciferin-H EGE luminescence; active compounds read high; 0 = fully inhibited enzyme, 1 = untreated enzyme. activation factor at 5 µM. 96,000 tested, under 10 active. AID 1025, 2008;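 active = activation factor of at least 2 at 5 µM in the primary screen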;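 also: 0 = wells with 2.5 mM tranylcypromine and 1 = vehicle-only wells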
CYP2C9 inhib: blockers of cytochrome P450 2C9 activity – biochemical, luminescence, ADME assay, primary screen | P11712 | CYP2C9 Supersomes, luciferin-H conversion | inhibition, % at 5 µM | hit rate 20% among 96,000 | AID 777, 2007;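 active = blocking of liver enzyme CYP2C9 beyond about 50% at 5 µM, limit read from the data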
Target sequence (P11712 whole entry, looked up): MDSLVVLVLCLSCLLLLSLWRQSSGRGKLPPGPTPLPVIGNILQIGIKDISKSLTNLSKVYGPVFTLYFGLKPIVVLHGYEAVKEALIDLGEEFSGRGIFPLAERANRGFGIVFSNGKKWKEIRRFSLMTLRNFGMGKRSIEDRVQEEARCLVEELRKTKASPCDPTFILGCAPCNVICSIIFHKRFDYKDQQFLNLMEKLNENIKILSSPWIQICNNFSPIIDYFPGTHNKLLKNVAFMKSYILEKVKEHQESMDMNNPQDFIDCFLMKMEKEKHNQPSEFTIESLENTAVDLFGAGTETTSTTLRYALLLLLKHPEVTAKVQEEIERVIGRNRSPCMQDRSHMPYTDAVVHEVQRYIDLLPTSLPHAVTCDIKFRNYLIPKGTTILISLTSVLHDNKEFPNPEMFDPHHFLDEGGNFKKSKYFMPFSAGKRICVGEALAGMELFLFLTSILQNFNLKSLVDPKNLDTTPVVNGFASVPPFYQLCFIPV
CYP2C9 act: human CYP2C9 activators, primary screen, biochemical, luminescence; hit rate 1.4% among 96,000; recombinant CYP2C9, luciferin-H conversion; active compounds read high; factor 1 = untreated enzyme, 0 = blocked; activation factor at 5 µM; Cytochrome P450 2C9 (Homo sapiens), P11712; AID 1024, 2008;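 active = activation factor of 2 or more for CYP2C9 at a 5 µM dose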;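 also: 0 = sulfaphenazole-blocked wells and 1 = vehicle-only wells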
Cav3 T inh: Cav3.2 calcium influx blockers – cell-based, Fluo-4 calcium fluorescence, FDSS, MLSMR library, primary screen; B-score at 10 µM; Voltage-dependent T-type calcium channel subunit alpha-1H (Homo sapiens), O95180; Cav3.2-expressing cells; active compounds read low; hit rate 4% among 100,000;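 active = single-dose well whose peak fluorescence ratio is a statistical outlier from its plate by either plate-standardised score or position-corrected B-score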
CYP2C19 inhib: blockers of cytochrome P450 2C19 activity – biochemical, luminescence, ADME assay, primary screen. CYP2C19 Supersomes, luciferin-H EGE luminescence, 30 min. P33261. hit rate 21% among 96,000. AID 778, 2007. inhibition, % at 5 µM;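 active = CYP2C19 inhibition above a set limit at 5 µM in the primary screen, cut at about 50% in these data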;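 also: plate controls were negative control wells for no effect and 2.5 mM tranylcypromine positive control for full effect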
Active calls of the source: *; · = no result shown.

SMILES	CYP2C19 act	CYP2C9 inhib	CYP2C9 act	Cav3 T inh	CYP2C19 inhib
COc1ccc(OC)c(Nc2nc(-c3sc(N)nc3C)cs2)c1	0.5	73*	0.3	-0.92	53*
C=CCSc1nc(-c2ccccc2)c(C#N)c(=O)[nH]1	0.9	44	0.6	-2.2	14
CCOC(=O)C(C(=O)OCC)C(Nc1ccc(Br)cc1)c1ccccc1 (centres undefined)	0.9	-12	1.1	-0.21	15
CN1C(=O)c2c(sc3c2CCCC3)NC1c1ccccc1O (centres undefined)	0.3	87*	0.1	-0.19	74*
COCCNC(=O)CSc1nc2cc3c(cc2c(=O)n1Cc1ccco1)OCO3	0.1	53*	0.5	-0.18	93*
CC(NC(=O)CSc1nnc(-c2cccc(S(=O)(=O)N3CCCCC3)c2)o1)C12CC3CC(CC(C3)C1)C2 (centres undefined)	0.3	91*	0.1	-7*	68*
Nc1nc(SCc2nc(-c3ccccc3)no2)[nH]c(=O)c1-c1ccccc1	0.3	82*	0.2	-0.97	73*
COC(=O)C1=C(N)Oc2cc(C)n(Cc3cccnc3)c(=O)c2C1c1cc(OC)ccc1OC (centres undefined)	0.6	23	0.8	1.6	36
CCCCOc1nc2ccccc2nc1C(C#N)S(=O)(=O)c1ccccc1 (centres undefined)	0.2	77*	0.2	-0.87	78*
COC(=O)c1cc(Br)c(=O)n(-c2ccccc2OC)c1	0.9	-22	1.2	0.36	14
COc1cc(OC)cc(C(=O)NC2CC3CCC(C2)N3Cc2ccco2)c1 (centres undefined)	1	1	1	1.3	0
COc1ccc(OC)c(NC2c3ccccc3C(=O)N2Cc2ccc3c(c2)OCO3)c1 (centres undefined)	0.6	42	0.6	-3.5	43
CC(C)(C)NS(=O)(=O)c1ccc(CCC(=O)NCc2ccc3c(c2)OCO3)cc1	·	·	·	-0.0041	·
CCn1c2ccccc2c2cc(NC(=O)CSc3nnc(-c4cccc(OC)c4)n3N)ccc21	0.6	35	0.6	-1.4	44
COc1ccc(S(=O)(=O)n2ccc(-c3ccc(OCCN(C)c4ccccn4)cc3)n2)cc1	0.7	57*	0.4	-2.7	26
CCOC(=O)c1cnc2c(C(=O)OC)cccc2c1NCc1ccco1	0.8	54*	0.5	-0.035	24
Cc1nnc(SCC(=O)Nc2ncc(Cl)cc2Cl)n1Cc1ccccc1	0.7	33	0.7	0.47	33
CC(=O)N1CCN(c2ccc(NC(=O)c3ccc(C)cc3)cc2)CC1	0.9	5	0.9	0.49	6
O=C(CSc1ncnc2c1oc1ccccc12)Nc1cccc(Cl)c1	0.7	60*	0.4	-1	32
O=C1CC2CS(=O)(=O)CC2N1C1CCCCC1 (centres undefined)	1.1	-10	1.1	1	-12
Cc1c(C(=O)N(C)Cc2ccccc2)oc2ccc(S(=O)(=O)N3CCCC3)cc12	0.6	95*	0	-4	43
C#CCNC(=O)C1=C[C@@H](C2CC2)[C@H](CCCO)[C@@H](OCC)O1	·	·	·	0.62	·
COc1ccc(OC)c(S(=O)(=O)N2c3ccccc3CC2C)c1 (centres undefined)	0.3	79*	0.2	-1.2	75*
O=C1c2ccccc2C(Nc2ccccc2)N1c1cccnc1 (centres undefined)	0.3	14	0.9	0.051	70*
CCCCOC(=O)Nc1cc(Cl)ccc1C	0.9	0	1	-1.8	11
SMILES	CYP2C19 act	CYP2C9 inhib	CYP2C9 act	Cav3 T inh	CYP2C19 inhib
Fc1ccc(-c2cnc[nH]2)cc1	0.5	76*	0.2	·	55*
COc1ccc(OC)c(N(CC(=O)O)S(=O)(=O)c2ccc(OC)c(OC)c2)c1	1	10	0.9	0.12	3
CCOC(=O)C1=C(C)NC(=O)NC1c1ccc(OC)c(Cl)c1 (centres undefined)	0.9	32	0.7	-0.085	13
O=C(/C=C/Nc1cccc(C(F)(F)F)c1)c1ccc(Oc2ncccn2)cc1	0.7	-5	1.1	·	29
CC(=O)N(Cc1ccc(F)cc1)C1=C(NCCc2ccccc2)C(=O)c2ccccc2C1=O	0	95*	0	-2.7	99*
CC1CCc2cc(F)ccc2N1C(=O)C1(C)CC1(Cl)Cl (centres undefined)	0.4	36	0.6	-2	56*
Cc1nn(Cc2ccccc2)c(C)c1NC(=O)CSc1nc(C2CC2)nc2c1cnn2-c1ccccc1	0.9	64*	0.4	0.011	11
